Screening data from PubChem BioAssay.
An excerpt weighted towards active compounds, which were near 5.4% of everything screened.
FXN GAA850 act – activators of GAA850 frataxin (FXN) promoter. HEK293 lucGAA850 FXN promoter luciferase reporter, 24 h; percent of 10 µM SAHA response. hit rate 0.56% among 360,000. activation, % at 6 µM;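 active means activation above the average of all compounds screened plus 3 SD, cutoff fixed separately per campaign, cut at about 7.5% in these data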
DAX1 inh – NR0B1 (DAX1) inhibition; hit rate 0.99% among 340,000; AID 504766; HEK293 Gal4-DAX1 luciferase reporter, luminescence; inhibition, % at 6.75 µM;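 active means inhibition above the mean over all tested compounds plus 3 SD, cut at about 4.2% in these data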;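 further: inhibition shows as a rise in luminescence from relieved DAX1 repression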
Target sequence (P51843 207-470 limits assumed): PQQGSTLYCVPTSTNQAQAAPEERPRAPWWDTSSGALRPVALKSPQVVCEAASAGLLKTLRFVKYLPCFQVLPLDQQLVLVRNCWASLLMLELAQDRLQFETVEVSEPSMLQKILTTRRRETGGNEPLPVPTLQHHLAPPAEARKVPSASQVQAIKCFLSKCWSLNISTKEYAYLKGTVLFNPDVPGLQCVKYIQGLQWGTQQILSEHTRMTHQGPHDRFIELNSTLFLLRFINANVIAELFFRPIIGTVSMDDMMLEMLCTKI
AHR activator – activators of human aryl hydrocarbon receptor; P35869; hit rate 2.5% among 320,000; activation, % at 5 µM; AHR-responsive luciferase reporter cells, luminescence; in the data active means activation above about 47%
HSF1 activator – increases HSF-1 driven luciferase reporter signal; NIH3T3-HGL HSF-1 luciferase reporter, MG132, 8 h; 100% = twice DMSO control signal; activation, % at 9 µM; hit rate 1.7% among 300,000;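 active means mean replicate activation of at least 50% with a set share of replicates each reaching 50%; inconclusive means only one of those two conditions met; inactive means mean below 50% and too few replicates reaching it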
HSF1 inh – HSF1 inhibition. NIH3T3-HGL HSE-luciferase, MG132-induced, luminescence 8 h; hits give low values. activity change, negative = inhibition, % at 7.5 µM (by protocol). hit rate 0.77% among 300,000. AID 2098;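 active means more than half of replicate wells show activity change below -50%, luminescence cut by over half; inconclusive means some wells, but at most half, below -50%; inactive means no replicate well below -50%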;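 further: luciferase reports HSF-1 transcriptional activity via heat shock element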
Numbers stand for hits; n = inactive; u = inconclusive; x = not tested or not shown.

SMILES | FXN GAA850 act | DAX1 inh | AHR activator | HSF1 activator | HSF1 inh
COC(=O)c1cccc(CSc2nc3ccccc3[nH]2)c1 | n | n | n | 55 | n
CCN1CCN(c2cc(C)c3cc(NC(=S)N4CC(C)CC(C)C4)ccc3n2)CC1 (stereo unspecified) | n | n | x | n | n
Cc1cccc(NC(=S)NCc2ccc3c(c2)OCO3)c1 | n | n | n | n | n
NC(=O)C1CC(=O)N(c2ccc(OCc3c(Cl)cccc3Cl)cc2)C1 (stereo unspecified) | n | n | n | n | n
CCCCn1c(NC(=S)Nc2ccccc2)nc2ccccc21 | n | n | 66 | n | n
CC(=O)Oc1ccc(-c2cccc(C(=O)OCC(=O)N(C)c3ccccc3)c2)cc1 | n | n | n | 90 | n
CCOC(=O)N/N=C\C=C\c1ccc2c(c1)OCO2 | n | 5.2 | 49 | n | n
O=C(c1cc(COc2ccc(F)cc2Cl)on1)N1CC[C@@H]2CCCC[C@H]2C1 | n | n | x | n | n
CCCn1c(NC(=O)c2ccc(Br)cc2)nc2ccccc21 | n | n | n | n | n
Cc1ccc(Nc2ncc3c(n2)CC(C)CC3=O)c(C)c1 (stereo unspecified) | n | n | n | 59 | n
FC(F)(F)c1nnc(N2CCN(c3ccc(Cl)cc3)CC2)s1 | n | 5.2 | n | n | n
Cc1[nH]n(-c2cccc(Cl)c2)c(=O)c1C=NCc1ccco1 | n | 5.7 | n | x | x
COc1cc(N)ccc1C(=O)O | n | n | n | n | -59.6
COC(=O)c1ccc2c(c1)SC1=C(CCCC1=O)N2 | n | n | 59.5 | n | n
COc1c(OC(C)=O)c(=O)n2c3ccccc3c3ccnc1c32 | n | n | n | n | n
CCN1CCN(C(=S)NC(=O)c2cccc(Br)c2)CC1 | n | n | n | x | x
CCCc1cc2c(=O)c(-c3ccccn3)c(C)oc2cc1O | n | n | 65 | n | n
COc1cc(OC)cc(-c2cc3ncccc3cn2)c1 | n | n | n | x | x
NC(=O)N/N=C/c1ccccc1OC(=O)c1cc2ccccc2oc1=O | n | n | n | n | n
C[C@@H](NC(=O)[C@@H]1Cc2ccccc2CN1)C(=O)Nc1ccc2c(c1)OCO2 | n | 5.2 | n | n | n
Cc1cc(C(=O)COC(=O)c2ccccc2O)c(C)n1CC1CCCO1 (stereo unspecified) | n | n | n | x | x
Clc1ccc(-c2ccnc(-n3cccc3)n2)s1 | n | n | 53 | n | n
Cc1cc(C)c(C#N)c(SCc2nnc(-c3ccccc3)o2)n1 | n | n | n | n | -85.4
COc1ccc(Nc2nc(N)nc(CSc3nccc(C)n3)n2)cc1 | n | n | n | n | n
O=C(COC(=O)CN1C(=O)NC2(CCCC2)C1=O)Nc1ccccc1C(F)(F)F | n | 12 | n | n | n
SMILES | FXN GAA850 act | DAX1 inh | AHR activator | HSF1 activator | HSF1 inh
CCSc1nc2c(c(=O)n(C)c(=O)n2C)n1Cc1ccc(Cl)cc1 | n | n | n | n | n
O=C(Nc1ccc2c(c1)Cc1ccccc1-2)c1ccco1 | n | n | n | 56 | n
CC1CN(CCC(=O)Nc2ccccc2F)CC(C)O1 (stereo unspecified) | n | n | n | n | n
COCCOC(=O)C1=C(N)OC2=C(C(=O)CC(C)(C)C2)C1c1cccnc1 (stereo unspecified) | n | n | n | n | n
CC(C)c1ccc(NNC(=O)C2CCC2)cc1 | n | n | 49 | n | n
CCOC(=O)/C(=C/c1c[nH]c2ccccc12)NC(C)=O | n | n | n | n | n
CCOc1ccccc1NC(=S)N(CCC(C)C)C1CCN(C(C)=O)CC1 | n | 4.7 | n | n | n
CCN1CCN(C(=O)c2cc(-c3ccco3)nc3ccccc23)CC1 | n | n | n | x | x
Cc1cccc(NC(=O)CN(CC2CCCO2)C(=O)c2oc3ccccc3c2C)c1C (stereo unspecified) | n | n | n | x | x
S=c1[nH]nc(-c2ccc(Br)cc2)n1Cc1ccco1 | n | n | n | n | n
O=C(NNc1c(Cl)cccc1Cl)C1CCC1 | n | n | n | 53 | n
O=C(Nc1cc2c(oc1=O)CCCC2=O)c1ccccc1 | n | n | 62 | n | n
N#CCCN(C(=O)COC(=O)CCc1nc2ccccc2c(=O)[nH]1)c1ccccc1F | n | n | n | x | x
O=C(COc1ccc(F)cc1Cl)Nc1ccc(S(=O)(=O)Nc2nccs2)cc1 | n | n | n | n | n
CN1CCN(c2ccc(CNC(=O)c3cc4ccccc4o3)cc2)CC1 | n | n | n | n | n
CC1Cc2cc(S(=O)(=O)N3CCCC(C(=O)N4CCCCC4)C3)ccc2N1C(=O)C1CC1 (stereo unspecified) | n | n | n | n | n
CCCN1CCN(C(=O)c2cc(COc3ccc(F)cc3F)on2)CC1 | n | n | n | n | n
Cc1ccc(C(=O)c2nc(C(=O)NCCO)nc3ccccc23)cc1 | n | n | 48 | x | x
Cc1cc(C(=O)CSc2nc3ccccc3o2)c(C)n1C1CC1 | n | n | n | 63 | n
Cc1cc(N2CCCCCC2)nc2ccc(F)cc12 | n | n | 58 | n | n
Cc1ccccc1NC(=O)Cc1nc(COC(=O)CSc2ccc(F)cc2)cs1 | n | n | x | x | x
CC(NC(=O)CCCCCN1C(=O)c2ccccc2C1=O)c1ccc2c(c1)CCCC2 (stereo unspecified) | n | n | n | n | n
Cc1cc(NC(=O)Nc2ccc(Cl)cc2)no1 | n | 4.8 | n | n | n
CC1CN(CC(=O)NCc2ccc(F)cc2)CC(C)O1 (stereo unspecified) | n | n | n | n | n
CCc1ccc(NC(=O)C2CCC(CNC(=O)[C@@H]3Cc4ccccc4CN3)CC2)cc1 (stereo partly specified) | n | n | n | n | -66
SMILES | FXN GAA850 act | DAX1 inh | AHR activator | HSF1 activator | HSF1 inh
O=c1c(-c2ccc(O)cc2)coc2cc(O)cc(O)c12 | n | 4.2 | n | n | n
CC(C)(C)C(=O)Nc1nc(-c2ccc3c(c2)OCO3)cs1 | n | n | n | 54 | n
Cc1nnc(C)n1/N=C/c1cc(Br)cc(Br)c1O | n | n | n | n | n
O=C1c2ccccc2C(=O)N1c1ccccc1 | n | 5.2 | x | x | x
Cc1ccccc1Nc1nc(N)nc(CSc2ccc(F)cc2)n1 | n | 7.5 | n | n | n
O=C(NCc1cccnc1)C(=O)N/N=C/c1ccc([N+](=O)[O-])cc1 | n | n | n | n | n
Cc1ccc(OCC(=O)N/N=C/c2ccco2)cc1 | n | n | n | n | n
Cc1cc(-c2nnc(CCC(=O)NCc3cccc(C(F)(F)F)c3)o2)no1 | n | n | n | n | n
O=C(CNc1cccc(S(=O)(=O)N2CCCCC2)c1)Nc1ccc(C(F)(F)F)cc1 | n | n | x | x | x
O=C(CCn1c(=O)oc2ccccc21)N1CCCCCC1 | n | n | n | n | n
Cc1cccc(N2CCN(C(=O)c3ccccc3NC(=O)C3CC=CCC3C(=O)O)CC2)c1 (stereo unspecified) | n | 4.4 | n | n | n
